# Measurements as given in PubChem BioAssay (Tox21).
# Values joined by “and” are separate entries in the source; they are usually repeats but may differ in a detail not shown here. Equal entries are not always repeated. Inconclusive results are not listed. A call without a number means that no potency is given here. Some compounds were tested as several samples or in several runs, with calls that do not always agree. Active and inactive are the calls of the source. Unless noted, the call rests on the fitted dose curve; in most records, active means well fitted curve in the direction sought with a large enough effect in the repeat runs; inconclusive means weak or mixed curves; inactive means no such curve, though single readings can be large; an effect the other way counts as inactive or inconclusive.
# Experiments:
# [1] = qHTS assay to identify small molecule agonists of the estrogen receptor alpha (ER-alpha) signaling pathway in the presence of an antagonist - cell viability counter screen (AID 1259386);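 further: cells exposed to compounds for 22 h at 37 °C before the viability read; nearly all actives have a fitted effect of over 30% in size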; further: potency means the concentration at half of the fitted maximal effect
# Summary of the method: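 Using estrogen-depleted VM7Luc4E2 cells, the 15-concentration compound series was applied together with 10.0nM ICI-182,780 and incubated 22hr at 37C/5% CO2. Cell viability was then scored by CellTiter-Fluor.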
# [2] = target: Progesterone receptor (Homo sapiens) (UniProt P06401); test: qHTS assay to identify small molecule agonists of the progesterone receptor (PR) signaling pathway (AID 1346784; calls by dose curve; further: nearly all actives have a fitted effect of over 30% in size)
# Summary of the method: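 Seed PR-UAS-bla HEK 293T cells (2% charcoal-stripped FBS), incubate 6 hr at 37C; add compounds in DMSO, 16 hr at 37C; add LiveBLAzer B/G substrate, 2 hr RT; read fluorescence intensity.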
# [3] = qHTS assay to identify small molecule antagonists of the progesterone receptor (PR) signaling pathway - cell viability counter screen (AID 1346798); further: nearly all actives have a fitted effect of over 50% in size; further: potency means the concentration at half of the fitted maximal effect
# Summary of the method: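 Measures cytotoxicity in parallel with the PR antagonist reporter read: HEK293T PR-UAS-bla cells get compound and R5020 for 16 hr, and remaining viable cells are quantified by CellTiter-Glo luminescence.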
# [4] = qHTS assay to identify small molecule agonists of the progesterone receptor (PR) signaling pathway - cell viability counter screen (AID 1346799; calls by dose curve; further: nearly all actives have a fitted effect of over 45% in size; further: potency means the concentration at half of the fitted maximal effect)
# Summary of the method: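 Using the same plates as the PR reporter screen, HEK293T PR-UAS-bla cells received compounds for 16 hr at 37C and were then lysed with CellTiter-Glo; luminescence was read 30 min later at room temperature.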
# [5] = qHTS assay to identify small molecule antagonists of the TGF-beta/Smad signaling pathway - cell viability counter screen (AID 1346824); further: nearly all actives have a fitted effect of over 50% in size; further: potency means the concentration at half of the fitted maximal effect
# Summary of the method: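 SBE-bla HEK 293T cells, incubated overnight, then compound plus 0.25 ng/mL TGF-beta1 (stock added) for 5 hr at 37 C. Viability was read in the same wells by CellTiter-Glo luminescence after 30 min at room temperature.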
# [6] = qHTS assay to identify small molecule agonists of the TGF-beta/Smad signaling pathway - cell viability counter screen (AID 1346829); further: nearly all actives have a fitted effect of over 45% in size; further: potency means the concentration at half of the fitted maximal effect
# Summary of the method: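 HEK 293T SBE-bla line, 5 hr compound exposure at 37 C, multiplexed CellTiter-Glo viability read by luminescence.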
# [7] = target: Thyrotropin-releasing hormone receptor (Homo sapiens) (UniProt P34981); test: qHTS assay to identify small molecule antagonists of the thyrotropin-releasing hormone receptor (TRHR) signaling pathway (AID 1346877; active means well fitted inhibition curve with a large enough effect in the repeat runs, not every such curve was filed as active; further: potency means the concentration at half of the fitted maximal effect)
# Summary of the method: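 Calcium signal in dye-loaded TRHR/HEK293 cells; compounds added 5 min before TRH (1 nM final); fluorescence monitored 3 min at 1 s steps.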
# [8] = target: Thyrotropin-releasing hormone receptor (Homo sapiens) (UniProt P34981); test: qHTS assay to identify small molecule agonists of the thyrotropin-releasing hormone receptor (TRHR) signaling pathway (AID 1346891; calls by dose curve;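 further: HEK293 cells expressing TRHR with calcium dye readout; series mostly up to about 58 µM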)
# Summary of the method: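 Overnight-plated (18 h, 37 °C, 5% CO2) TRHR-Hek293 cells; 2 h calcium dye at 37 °C; compound in DMSO; 3-min kinetic fluorescence read.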
# [9] = Human pregnane X receptor (PXR) small molecule agonists, qHTS cell viability counter screen (AID 1346977); further: nearly all actives have a fitted effect of over 50% in size; further: potency means the concentration at half of the fitted maximal effect
# Summary of the method: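 After a 5hr pre-incubation, PXR-Luc HepG2 cells received compounds plus positive control in DMSO and were kept 24hr at 37C. Cell viability was quantified by fluorescence from CellTiter-Fluor added for the final hour.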
# [10] = Caspase-3/7 induction in HepG2 cells by small molecules, qHTS assay (AID 1346978); further: nearly all actives have a fitted effect of over 15% in size; further: potency means the concentration at half of the fitted maximal effect
# Summary of the method: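 Wild-type HepG2 cells, 2,000/well, settled 5 hr at 37 C and 5% CO2, then compound-treated for 17 hr; caspase-3/7 activity read by luminescent Caspase-Glo 3/7 after 30 min at room temperature.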
# [11] = Caspase-3/7 induction in CHO-K1 cells by small molecules, qHTS cell viability counter screen (AID 1346979); further: nearly all actives have a fitted effect of over 35% in size; further: potency means the concentration at half of the fitted maximal effect
# Summary of the method: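 Multiplexed with Caspase-Glo 3/7 in CHO-K1 cells, this counter screen added CellTiter-Fluor after 16hr of compound exposure and recorded fluorescence 1hr later.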
# [12] = Caspase-3/7 induction in CHO-K1 cells by small molecules, qHTS assay (AID 1346980); further: nearly all actives have a fitted effect of over 15% in size; further: potency means the concentration at half of the fitted maximal effect
# Summary of the method: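 Wild-type CHO-K1 cells exposed to compounds for 17hr at 37 C, 5% CO2. Caspase-3/7 activity then measured by Caspase-Glo 3/7 luminescence after 30min at room temperature.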
# [13] = Caspase-3/7 induction in HepG2 cells by small molecules, qHTS cell viability counter screen (AID 1346981); further: nearly all actives have a fitted effect of over 30% in size; further: potency means the concentration at half of the fitted maximal effect
# Summary of the method: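 After a 5-hr attachment period at 37 C and 5% CO2, wild-type HepG2 cells received compounds in DMSO. Sixteen hours later CellTiter-Fluor was dispensed and the fluorescent signal quantified after a further hour.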
# [14] = target: Nuclear receptor subfamily 1 group I member 2 (Homo sapiens) (UniProt O75469); test: Human pregnane X receptor (PXR) small molecule agonists, qHTS assay (AID 1346982); further: nearly all actives have a fitted effect of over 35% in size; further: potency means the concentration at half of the fitted maximal effect
# Summary of the method: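 Tox21 qHTS; PXR-Luc HepG2; compounds pinned from DMSO; 24 hr, 37 C; ONE-Glo luciferase detection, 30 min room temperature.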
# [15] = target: Nuclear receptor subfamily 1 group I member 2 (Homo sapiens) (UniProt O75469); test: CYP3A4 induction through human pregnane X receptor (PXR) by small molecules, qHTS assay (AID 1346984); further: nearly all actives have a fitted effect of over 40% in size
# Summary of the method: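 Cells (DPX-2; HepG2 with PXR element plus CYP3A4-promoter luciferase) settled 5hr, then were treated 24hr at 37C. A 3hr, 3uM-final Luciferin-IPA step preceded luminescence measurement with One-Glo.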
# [16] = target: Nuclear receptor subfamily 1 group I member 2 (Homo sapiens) (UniProt O75469); test: Human pregnane X receptor (PXR) activation by small molecules, qHTS assay (AID 1346985); further: nearly all actives have a fitted effect of over 40% in size; further: potency means the concentration at half of the fitted maximal effect
# Summary of the method: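 DPX-2 cells (HepG2 co-transfected with a PXR response element and a CYP3A4-promoter luciferase construct) were seeded at 2,000 per well, rested 5 hr at 37C, then exposed to DMSO-dissolved compounds for 24 hr. Activation was read as luciferase luminescence.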
# [17] = target: Cytochrome P450 2D6 (Homo sapiens) (UniProt P10635); test: Cytochrome P450 Family 2 Subfamily D Member 6 (CYP2D6) small molecule antagonists: luciferase reporter qHTS assay (AID 1671196); further: nearly all actives have a fitted effect of over 50% in size; further: potency means the concentration at half of the fitted maximal effect
# Summary of the method: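 Room-temperature luminescent CYP2D6 activity assay: compound preincubated 10 min with enzyme–substrate mix, NADPH-initiated reaction 1 h, detection reagent 20 min before reading.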
# [18] = qHTS assay to identify small molecule agonists of the TGF-beta/Smad signaling pathway (AID 1346859; active means well fitted activation curve with a large enough effect in the signal ratio in the repeat runs, not every such curve was filed as active; the % refers to the signal ratio; further: series mostly up to about 77 µM)
# Summary of the method: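 Beta-lactamase reporter activity downstream of Smad binding elements was measured in stably transfected HEK 293T cells; compounds were incubated for 5 hr, substrate for 2 hr at room temperature.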
# [19] = target: Progesterone receptor (Homo sapiens) (UniProt P06401); test: qHTS assay to identify small molecule antagonists of the progesterone receptor (PR) signaling pathway (AID 1346795; active means well fitted inhibition curve with a large enough effect in the signal ratio in the repeat runs, not every such curve was filed as active; the % refers to the signal ratio)
# Summary of the method: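 Screening used a GripTite HEK293T line with PR-responsive UAS-beta-lactamase. Cells were challenged with compound in the presence of 1 nM R5020 final for 16 hr at 37C; B/G FRET substrate, 2 hr room temperature, fluorescence.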
# Sequence of Progesterone receptor (Homo sapiens) (P06401 whole entry, looked up): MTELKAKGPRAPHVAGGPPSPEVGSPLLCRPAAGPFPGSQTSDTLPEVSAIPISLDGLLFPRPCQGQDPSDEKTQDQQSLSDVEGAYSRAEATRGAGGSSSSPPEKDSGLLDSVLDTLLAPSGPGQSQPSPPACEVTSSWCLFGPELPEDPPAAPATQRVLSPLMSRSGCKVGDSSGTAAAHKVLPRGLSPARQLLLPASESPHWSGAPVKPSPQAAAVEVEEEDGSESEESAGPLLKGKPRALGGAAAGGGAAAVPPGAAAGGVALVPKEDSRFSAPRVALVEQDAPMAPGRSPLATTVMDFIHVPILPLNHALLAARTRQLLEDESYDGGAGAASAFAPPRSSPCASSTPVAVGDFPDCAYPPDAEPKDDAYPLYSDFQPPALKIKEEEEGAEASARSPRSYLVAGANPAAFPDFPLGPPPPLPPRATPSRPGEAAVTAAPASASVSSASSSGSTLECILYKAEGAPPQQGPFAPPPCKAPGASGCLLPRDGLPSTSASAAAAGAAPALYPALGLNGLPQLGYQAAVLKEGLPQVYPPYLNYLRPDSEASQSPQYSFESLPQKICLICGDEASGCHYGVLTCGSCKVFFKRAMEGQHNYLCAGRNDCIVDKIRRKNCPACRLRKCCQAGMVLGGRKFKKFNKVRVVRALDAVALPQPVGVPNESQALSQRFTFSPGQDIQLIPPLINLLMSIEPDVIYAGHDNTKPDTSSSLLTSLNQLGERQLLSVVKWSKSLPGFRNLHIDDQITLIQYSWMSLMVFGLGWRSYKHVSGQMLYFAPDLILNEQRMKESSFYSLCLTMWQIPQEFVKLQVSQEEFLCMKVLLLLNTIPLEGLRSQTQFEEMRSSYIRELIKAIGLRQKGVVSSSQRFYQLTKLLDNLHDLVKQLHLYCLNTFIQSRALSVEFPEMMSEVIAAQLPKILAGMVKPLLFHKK
# Sequence of Cytochrome P450 2D6 (Homo sapiens) (P10635 whole entry, looked up): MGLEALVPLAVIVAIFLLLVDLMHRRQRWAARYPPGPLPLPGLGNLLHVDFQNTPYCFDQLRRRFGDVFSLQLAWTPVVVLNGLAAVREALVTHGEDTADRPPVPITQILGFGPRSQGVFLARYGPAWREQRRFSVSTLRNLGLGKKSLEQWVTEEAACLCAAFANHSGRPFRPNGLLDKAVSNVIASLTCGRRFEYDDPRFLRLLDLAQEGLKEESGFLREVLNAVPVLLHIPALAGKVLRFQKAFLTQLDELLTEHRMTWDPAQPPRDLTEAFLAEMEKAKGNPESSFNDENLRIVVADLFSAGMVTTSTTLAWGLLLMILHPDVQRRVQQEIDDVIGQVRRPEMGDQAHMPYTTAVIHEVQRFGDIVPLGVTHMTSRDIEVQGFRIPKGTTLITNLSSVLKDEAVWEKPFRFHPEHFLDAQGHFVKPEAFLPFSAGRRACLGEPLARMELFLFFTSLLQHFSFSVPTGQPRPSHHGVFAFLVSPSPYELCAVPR
# Sequence of Thyrotropin-releasing hormone receptor (Homo sapiens) (P34981 whole entry, looked up): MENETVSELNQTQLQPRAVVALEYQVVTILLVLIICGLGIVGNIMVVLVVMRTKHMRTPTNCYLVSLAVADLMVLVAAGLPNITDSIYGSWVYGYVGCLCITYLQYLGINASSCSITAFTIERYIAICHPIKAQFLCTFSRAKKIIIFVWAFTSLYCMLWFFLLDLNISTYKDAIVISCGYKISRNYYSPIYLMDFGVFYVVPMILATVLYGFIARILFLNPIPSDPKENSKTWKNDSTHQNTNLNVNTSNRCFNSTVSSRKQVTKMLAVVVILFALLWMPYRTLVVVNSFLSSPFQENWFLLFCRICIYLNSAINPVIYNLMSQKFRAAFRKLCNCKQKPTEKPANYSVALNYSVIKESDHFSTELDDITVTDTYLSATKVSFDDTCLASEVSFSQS
# Sequence of Nuclear receptor subfamily 1 group I member 2 (Homo sapiens) (O75469 whole entry, looked up): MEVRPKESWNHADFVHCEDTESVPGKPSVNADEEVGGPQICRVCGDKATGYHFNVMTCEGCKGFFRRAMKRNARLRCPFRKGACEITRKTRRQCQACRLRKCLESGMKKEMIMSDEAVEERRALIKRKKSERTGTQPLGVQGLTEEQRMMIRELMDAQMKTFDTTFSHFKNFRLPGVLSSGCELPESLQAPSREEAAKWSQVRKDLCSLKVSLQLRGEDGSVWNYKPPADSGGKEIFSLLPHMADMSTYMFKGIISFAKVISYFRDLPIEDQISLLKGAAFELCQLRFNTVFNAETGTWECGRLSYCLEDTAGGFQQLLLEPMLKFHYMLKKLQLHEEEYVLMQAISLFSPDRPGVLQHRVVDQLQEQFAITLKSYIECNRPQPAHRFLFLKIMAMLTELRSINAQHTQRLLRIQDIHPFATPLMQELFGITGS
SMILES,Potency [1],Potency [2],Potency [3],Potency [4],Potency [5],Potency [6],Potency [7],outcome [8],Potency [9],Potency [10],Potency [11],Potency [12],Potency [13],Potency [14],Potency [15],Potency [16],Potency [17],Potency [18],Potency [19]
CCCCCCCCCCCCCCCC[N+](C)(C)CC,inactive,inactive,68.8 µM (active),68.8 µM (active),43.8 µM (active),55.1 µM (active) and 26.8 µM (active),30.2 µM (active) and inactive,inactive,54.6 µM (active),inactive,43.4 µM (active) and 29.8 µM (active),inactive,61.3 µM (active),inactive,inactive,inactive,566 nM (active) and 871 nM (active),,
OC1CCC(C2CCCCC2)CC1 (stereo unspecified),inactive,inactive,inactive,inactive,inactive,inactive,inactive,,inactive,inactive,,inactive,inactive,inactive,,,,inactive,
O=C1CCCCCCCCCCCCCCCO1,inactive,inactive,inactive,inactive,,inactive,inactive,inactive,inactive,inactive,,inactive,inactive,inactive,,,inactive,inactive,
CN1CCCCC1CCN1c2ccccc2Sc2ccc(S(C)=O)cc21 (stereo unspecified),inactive,inactive,,,inactive,inactive,inactive,inactive,,inactive,,inactive,,4.73 µM (active),inactive,15.8 µM (active),0.0871 µM (active),inactive,inactive
O=[N+]([O-])c1ccc(O)cc1C(F)(F)F,27.3 µM (active),inactive,inactive,,inactive,inactive,inactive,inactive,,inactive,24.3 µM (active),inactive,43.3 µM (active),,,,14.2 µM (active),inactive,
CCCCNS(=O)(=O)c1ccc(C)cc1,inactive,inactive,inactive,inactive,inactive,inactive,inactive,inactive,inactive,inactive,inactive,inactive,inactive,,,,,inactive,
CCCCCCCCCCCCOC(=O)c1ccc(O)cc1,inactive,inactive,inactive,,inactive,inactive,inactive,,,54.9 µM (active),,61.6 µM (active),,27.5 µM (active),,,11.3 µM (active),inactive,
